IL-1B inflam inh: inflammasome signaling inhibition, IL-1 beta readout; actives 4.7% (n = 360,000); THP-1 LPS/ATP IL-1B secretion, AlphaLISA, 16 h; hits give low values; activity change, % at 57.5 µM; in the data active = activity change below about -50%; inconclusive = mostly about -30% to -49%
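Secreted IL-1B measured by AlphaLISA bead assay after 16 h compound exposure of THP-1 cells; compounds (final up to 57.5 uM) added 1 h before LPS (250 ng/mL) and ATP (1.25 mM) stimulation; lower signal means less secretion.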
ALOX12 inh: blocks human arachidonate 12S-lipoxygenase; Potency, µM (top dose mostly 108 µM), for the others: at the top dose activity change, negative = inhibition, usual class: inhibitors; AID 1671190; actives 1.1% (n = 580,000); P18054; purified 12hLO, xylenol orange hydroperoxide absorbance; note: potency is the fitted concentration of half-maximal effect
Target sequence (P18054 whole entry, looked up): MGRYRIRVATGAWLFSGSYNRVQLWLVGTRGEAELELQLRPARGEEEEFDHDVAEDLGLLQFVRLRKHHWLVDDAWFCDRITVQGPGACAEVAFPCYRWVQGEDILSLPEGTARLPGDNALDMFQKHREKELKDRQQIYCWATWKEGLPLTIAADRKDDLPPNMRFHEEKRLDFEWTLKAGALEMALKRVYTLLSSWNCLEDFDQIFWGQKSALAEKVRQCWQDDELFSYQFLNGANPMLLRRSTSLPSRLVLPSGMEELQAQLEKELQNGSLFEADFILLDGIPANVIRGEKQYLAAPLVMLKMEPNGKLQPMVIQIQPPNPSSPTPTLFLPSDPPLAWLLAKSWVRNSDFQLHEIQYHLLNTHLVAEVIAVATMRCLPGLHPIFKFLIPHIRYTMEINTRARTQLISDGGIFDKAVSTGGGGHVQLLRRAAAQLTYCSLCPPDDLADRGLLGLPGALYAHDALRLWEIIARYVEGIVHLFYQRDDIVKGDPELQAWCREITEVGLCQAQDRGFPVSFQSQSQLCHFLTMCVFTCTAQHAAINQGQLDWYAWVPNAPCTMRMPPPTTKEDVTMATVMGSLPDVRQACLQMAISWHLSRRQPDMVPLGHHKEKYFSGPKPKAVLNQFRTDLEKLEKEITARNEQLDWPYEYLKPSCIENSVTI
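Hydroperoxide product was detected by ferrous iron/xylenol orange as the 573 to 405 nm absorbance ratio. Arachidonic acid at 40 uM (final) was turned over for 30 min at room temperature by 150 nM human 12hLO, pH 7.0 Hepes buffer, after 15 min compound preincubation.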
TDP1 cell CPT: DT40-hTDP1 cell growth loss with CPT | chicken DT40 Tdp1-/-;hTDP1 cells + 20 nM CPT, ATP luminescence, 48 h | Potency, µM (top dose mostly 46.2 µM), for the others: at the highest dose activity change, negative = growth inhibition, usual class: inhibitors | actives 12% (n = 420,000); note: potency is the fitted concentration of half-maximal effect; nearly all actives have a fitted effect of over 55% in size
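Chicken DT40 Tdp1-/- cells stably complemented with human TDP1 were seeded at 400 cells/well in medium containing 20 nM camptothecin, exposed to pin-transferred compounds, and grown at 37 °C for at least 48 hr. Viability was read as ATP luminescence.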
TDP1 cell noCPT: qHTS for Inhibitors of human tyrosyl-DNA phosphodiesterase 1 (TDP1): qHTS in cells in absence of CPT. AID 686978, 2013. actives 15% (n = 420,000). DT40 Tdp1-/- hTDP1 cells, no CPT, ATP luminescence, 48 h. Potency, µM (top dose mostly 46.2 µM), without a hit: at the top dose activity change, negative = growth inhibition, usual class: inhibitors; note: potency is the fitted concentration of half-maximal effect; nearly all actives have a fitted effect of over 55% in size
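Readout: luminescence from CellTiter-Glo after 30 min in the dark at RT. Cells: DT40 Tdp1-/- with stable hTDP1, 400/well. Exposure: compounds alone, ≥48 hr, 37 °C.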
HT1080 IDH1KD tx: kills HT-1080 cells with IDH1 knockdown; actives 2% (n = 360,000); HT-1080 IDH1 knockdown viability, ATP luminescence, 48 h; AID 686971; Potency, µM (titrated, usually from 46.1 µM), for the others: top-dose activity, negative = toxicity, actives largely listed as cytotoxic;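 note: potency is the fitted concentration of half-maximal effect; 0% = DMSO wells and -100% = cell-free medium wells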
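After a 2 h attachment period, IDH1KD HT-1080 cells took pin-transferred compound for 48 h at 37 °C; ATP-based luminescence after 10 min room-temperature reagent incubation reported viability.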
HT1080-NT tox: kills 2HG-producing HT-1080-NT fibrosarcoma cells; HT-1080-NT fibrosarcoma viability, CellTiter-Glo ATP luminescence, 48 h; Potency, µM (top dose mostly 46.1 µM), inactives show top-dose activity, negative = less viability, most hits filed as cytotoxic; actives 1.6% (n = 360,000); AID 686970;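 note: NT is the 2HG producing partner of a matched IDH1 knockdown line; potency is the fitted concentration of half-maximal effect; 0% = DMSO-treated cells and -100% = media-only wells without cells; nearly all actives have a fitted effect of over 55% in size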
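Viability by CellTiter-Glo luminescence after 48 h compound exposure at 37C of HT-1080-NT cells (750/well, RPMI, 5% FBS). % activity scaled between DMSO wells and medium-only wells, then curve-fitted and categorized by curve class.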
Active calls of the source: *; ? = inconclusive; nt = no result shown; [ ] = remark or other dose. The sample as a whole holds a higher share of hits than the screen did. Unless noted, calls come from the whole dose curve; as a rule, active = well fitted curve in the direction sought with a large enough effect; inconclusive = small, poorly fitted or top-dose-only effect, or another doubt; inactive = no such curve, though single readings can be large; an effect the other way counts as inactive or inconclusive. Unless noted, % is set by controls: 0 for no effect and ±100 for the full control effect.

SMILES	IL-1B inflam inh	ALOX12 inh	TDP1 cell CPT	TDP1 cell noCPT	HT1080 IDH1KD tx	HT1080-NT tox
C1=C(CCNc2ncnc3c2[nH]c2ccccc23)CCCC1	-84*	?	0.73µM*	0.41µM*	26µM*	26µM*
Cc1ccc(-c2cc(-c3ccc(F)cc3)c(C#N)c(N)n2)o1	1	7.1µM*	?	?	?	-17%
COc1ccc2[nH]c3c(c2c1)CCN1C(=O)C(CC(=O)NCC24CC5CC(CC(C5)C2)C4)C[C@H](C(=O)N2CCOCC2)[C@@]31CCC1CCCC1 (some centres not stated)	-62*	?	?	?	8%	10%
CN(C)/N=C/C=C1\CCC/C(=C\c2ccc(F)c(F)c2)C1=O	-106*	-65%	?	26µM*	0%	-23%
CCOC(=O)CC1COCCN1C(=O)c1cn(CCCc2ccccc2)nn1 (configuration not stated)	nt	33%	nt	nt	nt	nt
CN(O)/C=c1/ccc2c(n1)C(=O)C=CC=2	70	0%	4.6µM*	4.6µM*	?	?
COc1ccc(-c2c(C#Cc3ccsc3)c3cc(-c4ccc5[nH]ccc5c4)ccc3n2C)cc1	1	-57%	-23%	?	1%	-2%
Cn1c(=S)c2[nH]c(SCCN)nc2n(C)c1=O	23	?	5.8µM*	5.8µM*	-6%	-15%
CCOc1ccc(N2C(=O)CC(Sc3ncccn3)C2=O)cc1 (configuration not stated)	8	0%	18µM*	?	22%	15%
O=C(NC1CCCCCC1)c1ccc(CS(=O)Cc2ccccc2Cl)o1 (configuration not stated)	-54*	0%	?	?	-13%	-17%
COC(=O)C1=CN(Cc2ccc(OC)c(OC)c2)C=C(C(=O)OC)C1c1cccc(F)c1	49	-8%	16µM*	18µM*	-4%	-2%
CCCCCCCCNS(=O)(=O)CCNCCc1ccccc1	?	-79%	-29%	?	-6%	-3%
c1ccc(-n2nnnc2C2(NC3CCCCC3)CCCC2)cc1	nt	11%	nt	nt	nt	nt
CCC(=O)Nc1ccc(Nc2nc(C)c([N+](=O)[O-])c(Nc3ccc(NC(=O)CC)cc3)n2)cc1	6	?	8.2µM*	6.5µM*	-3%	6%
COc1cccc(Cn2c(=O)cnc3cnc(Oc4cccc(Cl)c4)nc32)c1	nt	-17%	?	?	nt	nt
Cc1ccc(CNC(=O)C2CCN(c3cn[nH]c(=O)c3)C2)o1 (configuration not stated)	nt	40%	nt	nt	nt	nt
CNC(=O)c1cc(C)c(-c2ccccc2)s1	10	-3%	?	21µM*	0%	2%
CC(=O)c1cccc(NC(=O)O[C@@H]2CO[C@H]3[C@@H]2OC[C@@H]3Nc2nccc(-c3cccc(F)c3)n2)c1	nt	37%	nt	nt	nt	nt
CCOC(=O)c1ccc(NC(=O)c2cccc(S(=O)(=O)N3c4ccccc4CC3C)c2)s1 (configuration not stated)	18	-5%	16µM*	6.5µM*	?	?
CSc1ccc(S(=O)(=O)NCC(=O)OCC(=O)NCc2cccs2)cc1[N+](=O)[O-]	-66*	-8%	-6%	-19%	5%	0%
Cc1cc(C)nc(Nc2cccc(Cl)c2)n1	-4	-26%	-6%	-6%	3%	0%
CN(C)c1ccc(C=Nc2ccc(Br)cc2)cc1	nt	-24%	nt	nt	nt	nt
COc1ccc(-c2[nH]ncc2CN2CCN(Cc3cccs3)CC2)c(F)c1	26	6%	-10%	?	0%	-5%
CCCCCCN[C@H]1CCC2C3CC=C4C[C@@H](O)CC[C@]4(C)C3CC[C@@]21C (some centres not stated)	-2	?	16µM*	?	?	-11%
N#Cc1c(-c2ccc(F)cc2)c(-c2ccc(F)cc2)nn(CCO)c1=O	5	12%	4.6µM*	3.3µM*	8.2µM*	6.5µM*
SMILES	IL-1B inflam inh	ALOX12 inh	TDP1 cell CPT	TDP1 cell noCPT	HT1080 IDH1KD tx	HT1080-NT tox
CCOc1cc(/C=C(/C#N)C(=O)Nc2ccc(O)cc2)cc(Br)c1O	33	1%	0.65µM*	0.92µM*	2.3µM*	1.8µM*
CCOC(=O)Cc1csc(NC(=O)/C=C/c2ccc(OC)cc2)n1	-5	-15%	10µM*	21µM*	-26%	-23%
CC(=O)Nc1ccc(Nc2nc3ccccc3n3cnnc23)cc1	-2	0%	-8%	-6%	6%	8%
O=C(NCCN1CCOCC1)C(=O)Nc1cccc(N2CCCS2(=O)=O)c1	nt	4%	nt	nt	nt	nt
O=C(Nc1ccnn1C1CCN(Cc2ccc(-c3ccco3)cc2)CC1)C1CC1	nt	11µM*	nt	nt	nt	nt
CCCC(=O)N1CCN(c2ccc(NC(=O)c3ccc(N4CCCC4)c([N+](=O)[O-])c3)cc2Cl)CC1	51	-2%	18µM*	7.3µM*	14%	28%
COc1ccc(OC2CCN(C(C)=O)CC2)c(C(=O)NC(C)Cc2cccnc2)c1 (configuration not stated)	nt	35%	nt	nt	nt	nt
O=C1C=CC(=O)N1CCCCCCN1C(=O)C=CC1=O	-98*	?	1.5µM*	2.1µM*	?	?
O=C(Nc1ccc2c(c1)OCO2)c1cc(C2CCCCN2C(=O)c2ccc3ccccc3c2)on1 (configuration not stated)	-26	-24%	18µM*	15µM*	4%	-5%
CC(C)CNC(=O)COc1ncnc2ccc(Br)cc12	nt	9%	nt	nt	nt	nt
Cc1ccc(N2C(=O)N(CC(=O)N3c4ccccc4CC3C)C(=O)C2C)cc1 (configuration not stated)	6	-21%	-21%	-28%	-11%	-2%
CC1(C(=O)NS(=O)(=O)C2CC2)CCCN(C(=O)c2ccccc2OC(F)(F)F)C1 (configuration not stated)	12	4%	?	9.2µM*	11%	22%
COc1cc2c(cc1OC)C(c1cc(Br)ccc1F)N(C(=O)CCl)CC2 (configuration not stated)	-71*	16µM*	1.5µM*	1.6µM*	21µM*	21µM*
O=C(Nc1ccccc1)NC1CCN(c2nc3ncccc3o2)CC1	nt	6%[176 µM]	nt	nt	nt	nt
CCOc1cc(/C=N\Nc2ncc(F)c(N3CCOCC3)n2)ccc1Oc1nc(Cl)ncc1F	-83*	182%	5.2µM*	1.8µM*	?	?
CN1CCN(CC(=O)Nc2cc(S(=O)(=O)N3CCOCC3)ccc2Cl)CC1	-1	-9%	-21%	1%	-2%	-5%
O=[N+]([O-])c1cc(C(F)(F)F)cc([N+](=O)[O-])c1NCCNC(=S)Nc1ccc(Cl)c(Cl)c1	-80*	?	?	21µM*	?	16µM*
